According to PubChem BioAssay:
Active and inactive are the calls of the source.

How the values were obtained:
[1] = optical density shifts of acrAB sulA E. coli – strain DRC41, OD650, 48 h, E. coli filamentation inducer project, primary screen (AID 1152); details: higher = more signal, called active from +8 up or from −8 down;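 note: E. coli MC1000 strain DRC41 lacking acrAB efflux pump and sulA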
[2] = probe aLefty1 binding on compound microarray – biochemical, small-molecule microarray, 635/667 nm fluorescence, primary screen (AID 1153); details: higher = more signal;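 note: score merges spot fluorescence with signal-to-noise ratio from the scanned slide images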
[3] = plasmodial surface anion channel blockers, osmotic lysis – cell-based, P. falciparum Indochina, OD700, 1 h, primary screen (AID 1154); details: P. falciparum Indochina infected RBC osmotic lysis, higher = more signal, called active from +8 up or from −8 down
[4] = plasmodial surface anion channel blockers, osmotic lysis – cell-based, P. falciparum Indochina, OD700, 2 h, primary screen (AID 1155);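 note: lysis reports solute entry through the parasite surface anion channel PSAC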; details: P. falciparum Indochina infected erythrocytes, higher = more signal, called active from +8 up or from −8 down
[5] = changes in parasitized red cell lysis, either direction – P. falciparum Indochina, OD700, 3 h, PSAC antagonist project, primary screen (AID 1156); details: P. falciparum-infected erythrocytes, osmotic lysis, higher = more signal, called active from +8 up or from −8 down
[6] = plasmodial surface anion channel blockers, osmotic lysis – cell-based, P. falciparum Indochina, OD700, 18 h, primary screen (AID 1157); details: P. falciparum Indochina infected erythrocytes, osmotic lysis OD700, 18 h; higher = more signal, called active from +8 up or from −8 down
[7] = S6 kinase pathway phospho-S6 level changes – cell-based, A549, cytoblot, luminescence, serum-stimulated, primary screen (AID 1158); details: 5 h, higher = more signal;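 note: serum-stimulated A549 lung adenocarcinoma cells; signal is phosphorylated S6 detected by cytoblot immunostaining with HRP secondary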
[8] = biological target: NADPH oxidase 2 (Homo sapiens) (UniProt P04839); test: compounds shifting NOX2 Amplex Red fluorescence – cell-based, HEK293-NOX2, PMA-stimulated, NOX inhibitor project, primary screen (AID 1159); details: 45 min, higher = more signal, called active from +8 up or from −8 down; note: test concentration not given here
[9] = biological target: NADPH oxidase 4 (Homo sapiens) (UniProt Q9NPH5); test: compounds shifting NOX4 Amplex Red fluorescence – cell-based, HEK293-NOX4, tetracycline-induced, NOX inhibitor project, primary screen (AID 1160); details: HEK293-NOX4, Amplex Red H2O2 fluorescence, 45 min; higher = more signal, called active from +8 up or from −8 down
[10] = biological target: NADPH oxidase 5 (Homo sapiens) (UniProt Q96PH1); test: compounds shifting NOX5 Amplex Red fluorescence – cell-based, HEK293-NOX5, NOX inhibitor project, primary screen (AID 1161); details: HEK293-NOX5, ionomycin, 45 min, higher = more signal
[11] = compound effects on lung adenocarcinoma cell viability – A549, calcein-AM fluorescence, 48 h, basal, profiling panel (AID 1162); details: higher = more signal; note: test concentration not given here
[12] = compound effects on differentiated 3T3-L1 adipocyte viability – cell-based, 3T3-L1 adipocytes, calcein-AM fluorescence, 48 h, basal, profiling panel (AID 1163); details: 3T3-L1 adipocytes viability, higher = more signal; note: test concentration not given here
[13] = compound effects on hepatocellular carcinoma cell viability – HepG2, calcein-AM fluorescence, 48 h, basal, profiling panel (AID 1164); details: higher = more signal; note: test concentration not given here
[14] = compound effects on multiple myeloma cell viability – MM1S, calcein-AM fluorescence, 48 h, basal, profiling panel (AID 1165); details: higher = more signal;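 note: viability of MM1S multiple myeloma cells under basal unstimulated conditions; test concentration not given here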
[15] = calcein-AM signal in unstimulated myeloma cells – cell-based, calcein-AM fluorescence, 48 h, PK04 Diversity Set, profiling panel (AID 1166); details: RPMI8226 myeloma viability, higher = more signal;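 note: cells grown under basal conditions without added stimulus; test concentration not given here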
[16] = JC-1 mitochondrial signal, unstimulated HepG2 cells – cell-based, JC-1 fluorescence, 24 h, 100 nL compound, profiling panel (AID 1167); details: HepG2 mitochondrial potential, higher = more signal; note: test concentration not given here
[17] = JC-1 mitochondrial signal, unstimulated adipocytes – cell-based, JC-1 fluorescence, 3T3-L1 adipocytes, 24 h, 100 nL compound, profiling panel (AID 1168); details: JC-1 mitochondrial fluorescence, higher = more signal, called active from +8 up or from −8 down; note: test concentration not given here
[18] = JC-1 mitochondrial signal, unstimulated myeloma cells – cell-based, JC-1 fluorescence, RPMI8226, 24 h, 100 nL compound, profiling panel (AID 1169); details: JC-1 mitochondrial potential fluorescence, higher = more signal; note: test concentration not given here
[19] = JC-1 mitochondrial signal, unstimulated MM1S myeloma – cell-based, JC-1 fluorescence, 24 h, 100 nL compound, profiling panel (AID 1170); details: MM1S mitochondrial potential, higher = more signal; note: test concentration not given here
[20] = resazurin metabolic signal in A549 cells – cell-based, resazurin fluorescence, 24 h, PK04 Diversity Set, profiling panel (AID 1171); details: A549 viability, higher = more signal, called active from +8 up or from −8 down; note: test concentration not given here

NADPH oxidase 5 (Homo sapiens), sequence (Q96PH1 whole entry, looked up): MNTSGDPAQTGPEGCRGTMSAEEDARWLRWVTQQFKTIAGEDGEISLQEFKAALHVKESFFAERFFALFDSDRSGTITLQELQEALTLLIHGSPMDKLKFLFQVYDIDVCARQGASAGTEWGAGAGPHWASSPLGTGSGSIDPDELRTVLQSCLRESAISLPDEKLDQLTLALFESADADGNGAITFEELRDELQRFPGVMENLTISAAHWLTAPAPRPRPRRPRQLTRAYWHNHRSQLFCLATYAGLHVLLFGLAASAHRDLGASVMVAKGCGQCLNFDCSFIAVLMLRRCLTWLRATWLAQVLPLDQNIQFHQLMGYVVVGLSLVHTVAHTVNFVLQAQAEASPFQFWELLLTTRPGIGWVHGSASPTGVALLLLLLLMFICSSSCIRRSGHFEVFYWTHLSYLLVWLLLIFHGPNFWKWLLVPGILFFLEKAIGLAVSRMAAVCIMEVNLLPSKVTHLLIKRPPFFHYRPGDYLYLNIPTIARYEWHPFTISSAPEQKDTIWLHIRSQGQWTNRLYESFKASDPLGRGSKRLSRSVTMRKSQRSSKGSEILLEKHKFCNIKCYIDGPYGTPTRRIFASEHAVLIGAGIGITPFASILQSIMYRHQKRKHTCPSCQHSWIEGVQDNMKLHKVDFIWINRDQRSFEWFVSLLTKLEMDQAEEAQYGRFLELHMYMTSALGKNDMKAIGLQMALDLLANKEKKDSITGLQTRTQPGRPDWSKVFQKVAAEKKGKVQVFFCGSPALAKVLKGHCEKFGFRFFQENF
NADPH oxidase 4 (Homo sapiens), sequence (Q9NPH5 whole entry, looked up): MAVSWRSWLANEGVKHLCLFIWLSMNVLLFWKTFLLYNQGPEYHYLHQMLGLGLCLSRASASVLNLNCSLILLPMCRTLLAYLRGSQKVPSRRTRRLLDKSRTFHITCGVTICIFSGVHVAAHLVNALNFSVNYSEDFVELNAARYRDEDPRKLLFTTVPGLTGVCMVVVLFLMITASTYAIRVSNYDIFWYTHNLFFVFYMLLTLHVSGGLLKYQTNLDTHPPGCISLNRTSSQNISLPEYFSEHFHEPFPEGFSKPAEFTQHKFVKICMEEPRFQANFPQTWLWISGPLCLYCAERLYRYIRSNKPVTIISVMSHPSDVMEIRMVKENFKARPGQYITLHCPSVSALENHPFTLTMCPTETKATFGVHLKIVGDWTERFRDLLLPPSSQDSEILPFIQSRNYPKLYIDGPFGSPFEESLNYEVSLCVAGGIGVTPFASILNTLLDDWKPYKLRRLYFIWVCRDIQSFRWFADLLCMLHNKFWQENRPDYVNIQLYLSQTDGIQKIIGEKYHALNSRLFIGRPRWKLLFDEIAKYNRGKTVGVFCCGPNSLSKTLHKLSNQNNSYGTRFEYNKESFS
NADPH oxidase 2 (Homo sapiens), sequence (P04839 whole entry, looked up): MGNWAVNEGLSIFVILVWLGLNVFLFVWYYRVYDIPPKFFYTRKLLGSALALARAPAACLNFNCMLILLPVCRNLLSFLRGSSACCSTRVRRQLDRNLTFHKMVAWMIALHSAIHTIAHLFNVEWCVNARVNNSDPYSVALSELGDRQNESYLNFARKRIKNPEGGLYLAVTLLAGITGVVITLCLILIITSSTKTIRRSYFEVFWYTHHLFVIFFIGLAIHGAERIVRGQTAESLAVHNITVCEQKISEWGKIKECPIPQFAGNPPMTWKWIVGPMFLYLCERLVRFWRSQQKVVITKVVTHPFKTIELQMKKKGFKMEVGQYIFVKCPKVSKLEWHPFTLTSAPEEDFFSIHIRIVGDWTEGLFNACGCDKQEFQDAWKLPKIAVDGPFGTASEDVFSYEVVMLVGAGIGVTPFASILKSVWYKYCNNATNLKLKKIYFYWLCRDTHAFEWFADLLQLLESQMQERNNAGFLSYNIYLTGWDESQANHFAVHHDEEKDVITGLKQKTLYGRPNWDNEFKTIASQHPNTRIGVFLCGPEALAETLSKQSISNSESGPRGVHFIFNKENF

Row | Structure (SMILES) | z-score [1] | composite z-score [2] | z-score [3] | z-score [4] | z-score [5] | z-score [6] | z-score [7] | z-score [8] | z-score [9] | z-score [10] | z-score [11] | z-score [12] | z-score [13] | z-score [14] | z-score [15] | z-score [16] | z-score [17] | z-score [18] | z-score [19] | z-score [20]
1 | COc1ccc(O[C@H]2C=C[C@@H](C#Cc3ccccc3)O[C@@H]2CO)cc1 | 0.311 (inactive) | 0.042 | 2.26 (inactive) | 0.323 (inactive) | -0.24 (inactive) | -0.144 (inactive) | 0.297 | 1.33 (inactive) | -0.196 (inactive) | -0.196 | -0.167 | 0.956 | -1.03 | -3.57 | -3.67 | -1.19 | -0.252 (inactive) | -0.891 | -1.46 | 0.447 (inactive)
2 | C#CCCCON=C1C[C@@H](O)[C@@H](O)[C@@H]2[C@@H]3C(=O)N(C4CCCCC4)C(=O)[C@@H]3CC[C@@H]12 | 0.0164 (inactive) | -0.276 | 1.17 (inactive) | -0.164 (inactive) | -0.492 (inactive) | 0.132 (inactive) | -0.25 | 1.13 (inactive) | 0.699 (inactive) | -0.0773 | -0.205 | -0.117 | -0.139 | 0.183 | -1.94 | -1.32 | -0.462 (inactive) | -0.0811 | 0.431 | -0.255 (inactive)
3 | COC(=O)[C@H](C)NC(=O)CCC1CC(OC(=O)NCc2cccc3ccccc23)CC2(CCCC(COC(=O)NCCc3ccccc3OC)O2)O1 (stereo not given in full) | -0.731 (inactive) | -0.193 | 7.29 (inactive) | 1.37 (inactive) | -0.148 (inactive) | 0.494 (inactive) | -0.353 | -0.49 (inactive) | 0.357 (inactive) | 0.512 | -0.932 | -1.02 | -1.44 | -3.38 | -1.79 | -0.525 | -0.309 (inactive) | 0.179 | -1.33 | 0.642 (inactive)
4 | CC(=O)OC[C@H]1O[C@H](CC=NO[C@@H](C)c2cc(-c3c(C)cc(C)cc3C)no2)C=C[C@@H]1OC(C)=O | 0.11 (inactive) | -0.101 | 2.12 (inactive) | 0.629 (inactive) | 1.12 (inactive) | 0.343 (inactive) | -0.194 | -1.27 (inactive) | -0.444 (inactive) | -2.99 | -0.937 | 0.318 | -0.799 | 0.267 | -1.29 | -0.158 | -0.845 (inactive) | 0.774 | -0.322 | -0.0973 (inactive)
5 | CCOC(=O)[C@H](CC(C)C)NC(=O)CCC1CC(OC(=O)NCc2ccc3c(c2)OCO3)CC2(CCCC(COC(=O)NCCc3ccc(Cl)cc3)O2)O1 (stereo not given in full) | 0.386 (inactive) | 0.213 | 1.83 (inactive) | -0.39 (inactive) | -0.254 (inactive) | -0.144 (inactive) | -0.793 | 0.747 (inactive) | 0.575 (inactive) | 0.301 | 0.0432 | -0.179 | 0.0309 | -0.986 | 0.415 | -0.253 | 0.526 (inactive) | -0.966 | -0.238 | 0.39 (inactive)
6 | COC(=O)[C@H](C)NC(=O)CCC1CC(OC(=O)NCc2ccc3c(c2)OCO3)CC2(CCCC(COC(=O)NCc3ccccc3)O2)O1 (stereo not given in full) | 1.07 (inactive) | -0.0061 | 1.08 (inactive) | 0.0056 (inactive) | 0.049 (inactive) | 0.272 (inactive) | 0.307 | 0.154 (inactive) | 1.22 (inactive) | 0.654 | 3.03 | -0.645 | 0.558 | -0.147 | 1.27 | 1.33 | 0.552 (inactive) | 0.195 | -0.882 | 0.409 (inactive)
7 | COc1ccc(COC(=O)NN=C2C[C@@H](O)[C@@H](O)[C@@H]3[C@@H]4C(=O)N(Cc5ccc6c(c5)OCO6)C(=O)[C@@H]4CC[C@H]23)cc1 | 0.701 (inactive) | 0.781 | 15.7 (active) | 2.17 (inactive) | 0.18 (inactive) | 0.845 (inactive) | 0.767 | -0.657 (inactive) | 0.186 (inactive) | 0.138 | -0.0897 | -0.243 | 0.53 | 0.311 | -0.0157 | 0.301 | -0.339 (inactive) | 0.0307 | -0.825 | -0.0129 (inactive)
8 | COC(=O)CC=C[C@@H](C)[C@@H](C=NOC[C@@H](C)[C@H](OCc1ccccc1)C(C)C)OC | 0.14 (inactive) | -0.29 | 2.17 (inactive) | 0.319 (inactive) | -0.728 (inactive) | -0.0741 (inactive) | 0.391 | 0.64 (inactive) | -0.614 (inactive) | -2.2 | -0.37 | -0.0404 | -0.0472 | -0.18 | -0.991 | 0.0695 | -1.61 (inactive) | -0.151 | -0.93 | -0.891 (inactive)
9 | O=C1C2=CC[C@H]3C(=O)N(Cc4ccccc4)C(=O)[C@H]3[C@H]2[C@H](O)[C@@H]2O[C@H]12 | -0.536 (inactive) | -0.379 | 0.472 (inactive) | 0.147 (inactive) | -0.178 (inactive) | 0.157 (inactive) | -0.451 | -1.41 (inactive) | 0.16 (inactive) | 0.44 | -0.77 | -0.238 | -4.47 | -3.28 | -3.83 | -2.12 | 1.02 (inactive) | -1.05 | -2.91 | 0.152 (inactive)
